Compound activity as filed in PubChem BioAssay.
The list is not random: actives were taken first. Their share in the collection is about 4.1%.
hgDAF12 agonist = activates the H. glycines DAF-12 receptor ligand-binding domain; activation, % at 6.8 µM; HEK293 GAL4-hgDAF12 UAS-luciferase reporter, agonist luminescence; normalized to butyrate control; actives 1.8% (n = 370,000);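 active = activation above a cutoff set at the mean of all screened compounds plus 3 SD, cut at about 10% in these data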
DAX1 inh-1 = DAX1 (NR0B1) inhibition, primary screen; actives 1.1% (n = 370,000); AID 652010; HEK293T StAR-luciferase reporter, SF-1/DAX-1 repression relief; inhibition, % at 6.8 µM;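 active = inhibition above the mean over all tested compounds plus 3 SD, cut at about 3.6% in these data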;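 note: higher inhibition means more luminescence from relief of DAX-1 repression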
ssDAF12 agonist = activates DAF-12 receptor from parasite S. stercoralis | AID 652126 | HEK293 ssDAF-12/GRIP1 lit1-tk-luc reporter, luminescence; % of 3 µM dafachronic acid response | actives 1% (n = 370,000) | activation, % at 6.8 µM;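 active = activation above the mean over all tested compounds plus 3 SD, cut at about 0.9% in these data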
hcDAF-12 act = activators of H. contortus DAF-12 nuclear receptor | AID 652067 | actives 1.4% (n = 370,000) | activation, % at 6.8 µM | HEK293 hcDAF-12 lit1-tk-luc reporter, luminescence; 0% DMSO, 100% Δ7-dafachronic acid;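 active = activation above the mean of all tested compounds plus 3 SD, cut at about 5.5% in these data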
DAX1 inh-2 = NR0B1 (DAX1) inhibition | P51843 | HEK293 Gal4-DAX1 luciferase reporter, luminescence | inhibition, % at 6.75 µM | actives 0.99% (n = 340,000) | AID 504766;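 active = inhibition above the mean over all tested compounds plus 3 SD, cut at about 4.2% in these data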;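 note: inhibition shows as a rise in luminescence from relieved DAX1 repression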
Target sequence (P51843 207-470 limits assumed): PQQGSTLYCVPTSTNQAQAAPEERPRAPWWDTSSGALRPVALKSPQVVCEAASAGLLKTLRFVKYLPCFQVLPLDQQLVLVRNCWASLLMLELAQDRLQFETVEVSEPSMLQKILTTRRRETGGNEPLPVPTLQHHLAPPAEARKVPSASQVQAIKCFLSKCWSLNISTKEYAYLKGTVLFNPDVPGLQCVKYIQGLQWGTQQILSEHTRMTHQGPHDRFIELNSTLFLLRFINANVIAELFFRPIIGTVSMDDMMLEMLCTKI
DAX1 inh confirm = NR0B1 (human) inhibition, confirmation; HEK293T StAR-promoter luciferase reporter, SF-1/DAX-1 repression; shares compounds with DAX1 inh-1; actives 87% (n = 2,400); AID 652134; inhibition, % at 6.8 µM;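 active = inhibition above the average of every tested compound plus 3 SD, cut at about 3.8% in these data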;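 note: active compounds raise luminescence by relieving repression of the StAR reporter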
SF1 mutant ctr = nonselective inhibitor or artifact in SF-1 mutant DAX1 counter-screen | shares compounds with DAX1 inh-1 | inhibition, % at 6.8 µM | actives 78% (n = 2,400) | AID 652136 | HEK293 StAR-luciferase, SF-1 AF2 mutant, luminescence;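 active = inhibition above the mean of all tested compounds plus 3 SD, cut at about 3% in these data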
LXRb hcDAF ctr = activates human LXR-beta, counter-screen for hcDAF-12 agonists | AID 743027 | 3,400 tested, under 10 active | HEK293 Gal4-LXR tk-luc reporter, luminescence, 24 h; normalized: DMSO 0%, positive control 100% | shares compounds with hcDAF-12 act | activation, % at 6.8 µM;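 active = mean percent activation of the reporter above a cutoff set as the average over tested compounds plus their standard deviation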
Target sequence (P55055 whole entry, looked up, the tested form may be a part): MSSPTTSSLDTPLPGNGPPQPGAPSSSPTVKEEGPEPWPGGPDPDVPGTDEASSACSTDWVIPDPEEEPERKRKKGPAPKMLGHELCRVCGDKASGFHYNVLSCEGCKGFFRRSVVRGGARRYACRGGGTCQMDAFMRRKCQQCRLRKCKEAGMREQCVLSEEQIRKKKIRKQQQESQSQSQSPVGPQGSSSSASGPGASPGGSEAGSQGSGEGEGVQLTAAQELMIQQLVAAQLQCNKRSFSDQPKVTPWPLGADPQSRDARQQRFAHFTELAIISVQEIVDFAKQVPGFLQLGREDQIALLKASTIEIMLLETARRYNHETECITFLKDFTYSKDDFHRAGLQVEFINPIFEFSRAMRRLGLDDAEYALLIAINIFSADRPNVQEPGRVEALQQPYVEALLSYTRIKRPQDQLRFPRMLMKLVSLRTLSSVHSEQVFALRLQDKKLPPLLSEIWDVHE
hcDAF12 conf = confirmation of H. contortus DAF-12 agonists; shares compounds with hcDAF-12 act; AID 743032; actives 61% (n = 3,400); HEK293 hcDAF-12 lit1-tk-luc reporter, luminescence; % of Δ7-dafachronic acid response; activation, % at 6.8 µM;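 active = mean activation across triplicate tests above the threshold derived from the earlier primary screen, cut at about 5.5% in these data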
hgDAF12 conf = confirmation of H. glycines DAF-12 agonists; HEK293 GAL4-hgDAF12 luciferase reporter, agonist mode; percent of butyrate response; actives 80% (n = 3,300); activation, % at 6.8 µM; shares compounds with hgDAF12 agonist;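 active = mean activation over triplicate wells above the hit cutoff derived from the earlier primary screen, cut at about 11% in these data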
LXRb DAF12 ctr = counter-screen for DAF-12 agonists: agonists of human LXR-beta. shares compounds with hgDAF12 agonist. HEK293 Gal4-LXR luciferase reporter, 24 h. activation, % at 6.8 µM. 3,300 tested, under 10 active. AID 743051;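 active = mean activation of the triplicate above a set limit carried over from the primary screen, none filed active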
A number is an active result; i = inactive; nt = no result given.

SMILES	hgDAF12 agonist	DAX1 inh-1	ssDAF12 agonist	hcDAF-12 act	DAX1 inh-2	DAX1 inh confirm	SF1 mutant ctr	hgDAF12 conf	LXRb DAF12 ctr	others
c1ccc2nc3c(ccc4ccccc43)cc2c1	20.6	4.5	0.9	11.9	i	11.5	10.0	16.4	i	LXRb hcDAF ctr=i;hcDAF12 conf=11.5
C=CCNc1ncnc2c1cnn2-c1ccc(Cl)cc1	15.0	8.8	i	i	i	15.9	8.1	26.7	i
COc1cccc2cc(-c3csc(NC(=O)CCC(=O)NCCCN4CCC(C)CC4)n3)c(=O)oc12	15.5	4.5	1.6	6.2	i	16.4	3.8	14.0	i
CCOC(=O)c1c(C)[nH]c(C(=O)OCC(=O)c2ccccc2)c1C	14	13	i	7.4	i	9.8	4.9	17	i	LXRb hcDAF ctr=i;hcDAF12 conf=i
Cc1ccc(C(=O)NCCCNC(=O)COc2ccc(C)c(C)c2)cn1	i	i	i	i	i	nt	nt	nt	nt
COc1ccc(-c2cc3ncc(-c4ccccc4)c(N)n3n2)cc1	24.6	6.5	i	i	i	14.8	7.0	15.7	i
CC(C)[C@@H](CO)N1Cc2nnn(Cc3ccccc3)c2-c2ccccc2S1(=O)=O	i	i	i	i	nt	nt	nt	nt	nt
CCOC(=O)c1cc(-c2ccc3c(c2)OCCO3)n[nH]1	19.1	5.3	i	i	5.8	12.6	9.9	17.1	i
c1ccc(-c2cc(-c3cc(-c4ccccc4)on3)no2)cc1	i	i	i	i	i	nt	nt	nt	nt
COc1ccc2cc3cc(C(=O)N4CCCC(C)C4)oc3nc2c1 (centres undefined)	14	7.4	i	i	i	12	8.9	16	i
Cc1nc(N2CCCCC2C)c2nnn(Cc3ccccc3)c2n1 (centres undefined)	i	i	i	i	nt	nt	nt	nt	nt
COc1cccc(C(=O)CSc2nccn2C)c1	i	i	i	i	i	nt	nt	nt	nt
Cc1nnc(SCC(=O)Nc2nsc(-c3ccc(C(C)(C)C)cc3)n2)s1	27.0	7.3	i	7.3	4.4	10.9	6.0	19.1	i	LXRb hcDAF ctr=i;hcDAF12 conf=6.9
Cc1cc(C(=O)CSc2nc(N)cc(N)n2)c(C)n1C1CC1	i	i	i	i	i	nt	nt	nt	nt
CC(C)(C)[C@H](NC(=O)c1cc(Cl)cc(Cl)c1)C(=O)N1CCC[C@H]1C(=O)N[C@H](C#N)CC(=O)O	i	nt	i	i	nt	nt	nt	nt	nt
CCOc1ccc2nc(NC(=O)Nc3cccs3)sc2c1	26.8	9.2	i	7.9	i	18.6	12.8	26.8	i	LXRb hcDAF ctr=i;hcDAF12 conf=i
Oc1ccccc1-c1cc(-c2ccc3c(c2)OCCO3)n[nH]1	13.3	5.9	1.0	8.9	i	6.0	i	24.3	i	LXRb hcDAF ctr=i;hcDAF12 conf=11.9
O=C1C(=Cc2ccccc2Cl)CCc2ccccc21	22.9	6.5	i	10.0	nt	6.7	i	15.7	i	LXRb hcDAF ctr=i;hcDAF12 conf=5.9
C[C@H]1[C@@H](NC(=O)c2ccc(C(F)(F)F)cc2)CC[C@@]23CCCN2C(=O)CCC[C@@H]13	i	nt	i	i	nt	nt	nt	nt	nt
Cc1cccc(NC(=O)CSc2nccn2Cc2ccco2)c1C	i	i	i	i	i	nt	nt	nt	nt
O=C(N/N=C1\CCc2ccccc21)c1ccncc1	i	i	i	i	i	nt	nt	nt	nt
COc1ccc(-c2nnc(SCC(=O)/C(C#N)=C(\C)N)o2)cc1	16	4.7	i	6.7	i	13	4.5	18	i	LXRb hcDAF ctr=i;hcDAF12 conf=6.9
Cc1ccc(-c2nc(-c3ccccc3)no2)c(Cl)c1	i	i	i	i	i	nt	nt	nt	nt
Cc1c[nH]c2ccccc12	nt	nt	nt	nt	i	nt	nt	nt	nt
Cn1ccc(C(=O)Nc2ccc(Br)cc2Br)n1	20	4.9	i	7.7	i	11	6.6	13	i	LXRb hcDAF ctr=i;hcDAF12 conf=i
SMILES	hgDAF12 agonist	DAX1 inh-1	ssDAF12 agonist	hcDAF-12 act	DAX1 inh-2	DAX1 inh confirm	SF1 mutant ctr	hgDAF12 conf	LXRb DAF12 ctr	others
Clc1ccc(CN2CCN(N=Cc3ccncc3)CC2)cc1	i	i	i	i	nt	nt	nt	nt	nt
CCN=C1NC(c2ccc(C(F)(F)F)cc2)C(C(=O)OC)=C(C)N1Cc1cccc(C(F)(F)F)c1 (centres undefined)	i	i	i	i	nt	nt	nt	nt	nt
C[C@H](O)[C@@H]1C(=O)N2CCc3c([nH]c4c(-c5ccc6c(c5)OCO6)cccc34)[C@@H]2C[C@@H]1N(C)C(=O)c1ccccc1F	i	i	i	i	nt	nt	nt	nt	nt
Cc1nc(Nc2ccc3c(c2)OCO3)c2oc3ccccc3c2n1	i	i	i	i	i	nt	nt	nt	nt
CC(=O)CCSc1ncnc2sc(-c3ccccc3)cc12	16	13	1.2	i	i	16	7.9	13	i
CCOc1ccc(OCc2cccc(C(=O)O)c2)cc1	11	6.6	1.0	8.8	i	15	7.9	nt	nt	LXRb hcDAF ctr=i;hcDAF12 conf=15
COc1ccc2nc(NC(=O)Nc3ccccc3)sc2c1	22.2	11.3	i	8.1	i	14.1	8.8	23.1	i	LXRb hcDAF ctr=i;hcDAF12 conf=i
c1ccc(-c2csc(-c3ccncc3)n2)cc1	i	i	i	i	i	nt	nt	nt	nt
COc1cccc(N/C=C/C(=O)c2ccc(Cl)cc2)c1	19.9	6.1	i	7.1	i	17.2	6.6	22.3	i	LXRb hcDAF ctr=i;hcDAF12 conf=8.7
COc1ccc2nc(N3CCOCC3)cc(C)c2c1	17	5.8	i	i	i	12	6.3	14	i
O=C(/C=C/Nc1ccc(F)cc1F)c1ccco1	24.9	7.5	2.1	15.1	i	7.2	i	13.7	i	LXRb hcDAF ctr=i;hcDAF12 conf=19.8
COC(=O)C(Cc1ccccc1)NCC(=O)Nc1cccc(Cl)c1C (centres undefined)	i	i	i	i	i	nt	nt	nt	nt
O=C(COC(=O)Cc1c[nH]c2ccccc12)Nc1cccc(Br)c1	i	i	i	i	i	nt	nt	nt	nt
O=C(NNC(=O)c1ccccc1Br)c1ccc(Cl)cc1	i	i	i	i	i	nt	nt	nt	nt
COc1ccc2c(c1)CCc1c(C(=O)NCc3cccnc3)noc1-2	i	i	i	i	i	nt	nt	nt	nt
